# Screening results deposited in PubChem by National Center for Advancing Translational Sciences (NCATS).
# Compounds with a hit are over-represented: about 3.8% of the library has one in this group of screens.
# VDR inhibitor = vitamin D3 receptor (human) inhibition | P11473 | VDR-SRC2-3 peptide fluorescence polarization, 2 h | Potency, µM, without a hit: max response, negative = inhibition, hits mostly inhibitors | 0.93% of 400,000 active | AID 504847
# Target sequence (P11473 whole entry, looked up): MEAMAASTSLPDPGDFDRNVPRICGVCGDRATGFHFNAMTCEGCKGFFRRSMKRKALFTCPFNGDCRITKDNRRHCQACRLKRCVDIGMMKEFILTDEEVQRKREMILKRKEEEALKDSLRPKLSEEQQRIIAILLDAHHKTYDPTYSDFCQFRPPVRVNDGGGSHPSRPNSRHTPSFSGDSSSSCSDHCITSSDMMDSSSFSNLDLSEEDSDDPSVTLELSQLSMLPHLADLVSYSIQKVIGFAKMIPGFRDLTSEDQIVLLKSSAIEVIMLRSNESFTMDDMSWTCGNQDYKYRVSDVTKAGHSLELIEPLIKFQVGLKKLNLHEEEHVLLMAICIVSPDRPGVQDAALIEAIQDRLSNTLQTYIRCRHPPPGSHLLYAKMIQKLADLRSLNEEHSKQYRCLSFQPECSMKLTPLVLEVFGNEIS
#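 Two reagent solutions held at 4 deg C in the dark were dispensed, compounds pinned at 23 nl, and the mixture incubated 2 h at room temperature. Read-out: fluorescence polarization of VDR–SRC2-3 peptide binding.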
# TrxR1 substrate = rat thioredoxin reductase 1 substrate activity | AID 588456 | Potency, µM (highest dose often 114 µM), for inactives: top-dose activity change, negative = substrate turnover | 0.01% of 390,000 active | purified TrxR1 substrate turnover, NADPH consumption readout | O89049; note: nearly all actives have a fitted effect of over 50% in size
#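 Rat TrxR1, dispensed at 90 nM, was prereduced with 400 uM NADPH (final) for 5 min at ~22 deg C, then incubated with compound 15 min before 400 uM selenite. A first-read NADPH fluorescence drop versus no-compound background flagged substrates.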
# Sfp inh = blocks B. subtilis Sfp PPTase activity; Q9F4F7; Biochemical Sfp PPTase activity, qHTS; Potency, µM, without a hit: largest response in the series, negative = inhibition, actives largely listed as inhibitors; 3.5% of 310,000 active;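 note: the enzyme is Sfp with the accession as filed and its product quenches rhodamine fluorescence; 0% = enzyme reaction without inhibitor and -100% = no enzyme wells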
#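 Reaction rates are the 30-min fluorescence difference (ex 525, em 598 nm) in wells containing 15 nM Sfp, 5 uM rhodamine-CoA and 12.5 uM BHQ-2-YbbR at pH 7.6 with 10 mM MgCl2.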
# GCN5L2 inh = blocks human GCN5L2 histone acetyltransferase. Q92830. GCN5L2 HAT assay, ThioGlo1 CoA-SH fluorescence. Potency, µM (top dose mostly 58.9 µM), for the others: at the highest dose activity change, negative = inhibition, actives largely listed as inhibitors. 0.21% of 390,000 active. AID 504327
#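 Compounds, pin-transferred from DMSO stocks, meet 20nM GCN5L2 for 15 min before the reaction begins with H3(1-25) peptide (75uM) and acetyl-CoA (70uM). Thiol-reactive ThioGlo1 reports CoA release over 20 min at room temperature.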
# GLS inh = blocks human kidney-isoform glutaminase activity | O94925 | GLS enzymatic activity, qHTS titration | Potency, µM (titrated, usually from 45.5 µM), inactives show at the highest dose activity change, negative = inhibition, most hits filed as inhibitors | 0.21% of 410,000 active
#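 hKGA in 45 mM KH2PO4 pH 8.2, 0.02% Tween-20 with pin-transferred compounds; 1 mM L-glutamine (stock) plus glutamate oxidase/HRP/Amplex Red coupling added. Fluorescence read initially and after 30 min at RT.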
# TrxR1 inh = rat TrxR1 inhibition. recombinant rTrxR1, NADPH fluorescence consumption, selenite substrate. Potency, µM (doses to about 114 µM), for inactives: at the highest dose activity change, negative = inhibition, most hits filed as inhibitors. 1% of 390,000 active; note: nearly all actives have a fitted effect of over 65% in size
#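 Rat TrxR1 (90 nM in the dispensed reagent) was pre-reduced with 400 uM NADPH for 5 min at room temperature, then incubated with compound for 15 min. After 400 uM selenite was added, NADPH fluorescence (Ex 340/Em 450 nm) was followed for 8 min.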
# * hit, by the source's call; ? = inconclusive; nt = no result given; ! = not confirmed by another sample; [ ] = another dose, or the depositor's remark. Calls come from the whole dose curve; as a rule, active = well fitted curve in the direction sought with a large enough effect; inconclusive = small, poorly fitted or top-dose-only effect, or another doubt; inactive = no such curve, though single readings can be large; an effect the other way counts as inactive or inconclusive. Unless noted, % is set by controls: 0 for no effect and ±100 for the full control effect; potency is the fitted concentration of half-maximal effect.
SMILES,VDR inhibitor,TrxR1 substrate,Sfp inh,GCN5L2 inh,GLS inh,TrxR1 inh
Fc1ccccc1/C=N/n1c(COc2ccccc2)n[nH]c1=S,-6%,12%[57.1 µM],56µM*,0%,4%,-17%[57.1 µM]
Cn1c(=O)n(CCCOc2ccc(Cl)cc2)c2ccccc21,-1%,12%[57.1 µM],5%,0%,?,24%[57.1 µM]
Cc1ccc(CN2CCN(C3CCN(S(=O)(=O)c4ccc(C)cc4)CC3)C(=O)C2=O)cc1,2%,6%[57.1 µM],nt,-14%,0%,21%[57.1 µM]
Cc1[nH]c(=S)c(C#N)c(-c2ccccc2)c1C(=O)Nc1ccccc1,-27%,-1%[57.1 µM],28µM*,-3%,29%,?
Cc1ccc(-c2csc3ncnc(SCc4ccc(C(=O)O)cc4)c23)cc1,-11%,8%[57.1 µM],50µM*,?,1%,-13%[57.1 µM]
Cc1ccc(N2C(=O)[C@@H]3[C@H](C2=O)C2CCCN2[C@@H]3C(=O)c2ccccc2)cc1 (stereo partly drawn),?,0%[57.1 µM],56µM*,-4%,-13%,-25%[57.1 µM]
Nc1ncc(Br)cc1S(=O)(=O)NCCC(=O)Nc1cccc(Cl)c1,8%,2%,20%,-1%,-5%,4%
C=CCOc1nc(-c2ccccc2Cl)nc2ccccc12,13%,4%[57.1 µM],-9%,-8%,0%,0%[57.1 µM]
CCc1cc2c(N[C@@H](Cc3ccccc3)C(=O)O)ncnc2s1,-15%,7%[57.1 µM],14%,-5%,9%,2%[57.1 µM]
COc1ccccc1Nc1nc2c(s1)CCC2,-18%,6%[57.1 µM],40µM*,-6%,21%,-3%[57.1 µM]
COc1cccc(CNC(=O)CSCC(=O)Nc2ccc(C)cc2)c1,-3%,3%,nt,-3%,3%,12%
Cc1ccc(NC(=O)CN(C)C(=O)Cn2ncc(Cl)c(Cl)c2=O)cc1,-6%,-9%,-9%,10%,5%,71µM*
O=C(CCNC(=O)c1ccccc1Cl)Nc1cc(C(F)(F)F)ccc1N1CCCC1,-13%,-2%,-2%,-3%,27%,8%
Clc1cccc(-c2ccc(CNCc3ccccn3)o2)c1,5%,11%,79µM*,0%,1%,?
Cc1cccc(-c2n[nH]c(=S)n2Cc2ccccc2)c1,0%,2%,79µM*,-10%,-14%,-15%
O=C(Cc1ccccc1)c1ccc2c(c1)OCCO2,-11%,1%,22%,3%,4%,10%
CCOC(=O)c1c(C)[nH]c(N=Nc2ccc(C)cc2)c1C,0%,3%[57.1 µM],20µM*,-11%,16%,-34%[57.1 µM]
CCOc1cccc(CN2CCCC(N3CCc4ccccc4C3)C2)c1O (stereo not drawn),5%,-1%,4%,1%,-21%,9%
CCOC(=O)CCCCC(=O)c1[nH]c(=O)[nH]c1CSc1nc2ccccc2[nH]1,1%,-2%,-12%,-4%,0%,3.2µM*
O=C(c1ccccc1)C1CN(Cc2ccccc2)CCC1(O)c1ccccc1 (stereo not drawn),-14%,9%,3%,-13%,-6%,7.1µM*
O=C(CS)Nc1ccc2ccccc2c1,79µM*,-2%,?,43%,-13%,12%
C=CCOC(=O)C1=C[C@H](C(C)(C)C)[C@@H](CCCO)[C@H](OCC)O1,-27%,-4%,nt,nt,0%,21%
Cc1cc(C)n(CC(=O)N2c3ccccc3Sc3ccc(C(F)(F)F)cc32)n1,-7%,1%,16%,-3%,1%,2%
CCOC(=O)C1(C)NC(c2ccccc2F)C2C(=O)N(c3cccc(C(C)=O)c3)C(=O)C21 (stereo not drawn),25µM*,-7%,7%,-3%,?,-9%
CCOC(=O)C1=C(C)N=c2s/c(=C\c3ccc(OCC(=O)O)cc3)c(=O)n2C1c1ccc(OC(C)C)cc1 (stereo not drawn),50µM*,-15%,-11%,?,6%,-13%
SMILES,VDR inhibitor,TrxR1 substrate,Sfp inh,GCN5L2 inh,GLS inh,TrxR1 inh
CC1CCCN(c2ccc([N+](=O)[O-])s2)C1 (stereo not drawn),-27%,-20%,50µM*,?,-5%,-18%
CC(=O)c1ccccc1OCCn1nnc(-c2ccc(C)cc2)n1,-10%,-2%,-6%,-9%,17%,15%
O=C(COC(=O)c1cc(NS(=O)(=O)c2cccs2)ccc1O)Nc1ccc(F)c(F)c1F,7%,13%[57.1 µM],8%,-4%,13µM*,33%[57.1 µM]
C=CCn1c(SCC(=O)N2c3ccccc3Sc3ccccc32)nnc1-c1ccco1,13%,5%[57.1 µM],-16%,-5%,-1%,-3%[57.1 µM]
CC1CCN(c2nc(-c3ccco3)c3c(c2C#N)CC(C)(C)OC3)CC1,50µM*,21%,14µM*,-6%,0%,8.9µM*
COc1ccc(C(=O)NN2C(=O)C3C4C=CC(O4)C3C2=O)cc1 (stereo not drawn),17%,-4%,22µM*,3%,18%,?
CCC(NC(=O)Nc1cc(OC)c(OC)c(OC)c1)(C(F)(F)F)C(F)(F)F,-20%,-6%,13%,1%,20%,-5%
S=C1NC2=C(CCCC2=C2SCCS2)C(c2ccccc2)N1 (stereo not drawn),-22%,-6%[57.1 µM],-7%,-17%,4%,?
COc1cc(/C=C2\CCCc3c2nc2ccccc2c3C(=O)O)cc(OC)c1O,-24%,-17%,11µM*,-15%,?,?
O=[N+]([O-])c1cccc(NC(=S)NCc2ccncc2)c1,-27%,0%,13µM*,0%,0%,-9%
C/C(CCc1oc2c(Br)cc(Br)cc2c1-c1ccc(C)o1)=N\O,-12%,4%,22µM*,0%,-23%,25µM*
COC(=O)[C@H]1C[C@@H]1[C@H](NS(=O)(=O)c1ccccc1)c1ccccc1,-4%,5%,71µM*!,0%,1%,11%
O=C1OC(c2ccccc2)=C/C1=C/N1CCOCC1,-1%,-7%,20µM*,-9%,9%,?
Cc1ccccc1N1C(S)=C(C#N)C(=O)NC1c1ccco1 (stereo not drawn),79µM*,0%,13µM*,-1%,1%,-33%
Cc1ccc(NC(=O)c2sc3ccccc3c2Cl)cc1,11%,11%,nt,-6%,1%,8%
O=c1c(Cl)c(Nc2cccc(Cl)c2)cnn1-c1nc2ccccc2s1,5%,-7%,3%,-2%,-6%,?
CC1CCCCC1NC(=O)COC(=O)/C=C/c1ccco1 (stereo not drawn),-23%,-10%,nt,-4%,0%,-21%
O=c1cc(O)n(-c2ccc(Cl)cc2)c(=S)[nH]1,-19%,-8%[57.1 µM],50µM*,-1%,-3%,?
COc1ccc(CCNC(=O)CNCC2CCCO2)cc1OC (stereo not drawn),3%,6%,63µM*,1%,-2%,13%
Brc1ccc(CSc2nnc(-c3ccccn3)n2Cc2ccco2)cc1,-11%,1%,-25%,-8%,-6%,-36%
